The full ranking holds about 33,000 sequences; the median of “E-score (-0.5 to 0.5)” is about -0.035, and the highest 2% start at about 0.35. What follows is part of a selection rich in the highest values, with near analogues and random picks from the rest.
These sequences were tested against T1, Pdr3 (UniProt P33200) (assay: PBM E-score (8-mer binding enrichment) (E-score (-0.5 to 0.5)); higher = stronger / more preferred TF binding). Conditions: protein concentration: 200 nM; construct: GST-full length.
T1 sequence: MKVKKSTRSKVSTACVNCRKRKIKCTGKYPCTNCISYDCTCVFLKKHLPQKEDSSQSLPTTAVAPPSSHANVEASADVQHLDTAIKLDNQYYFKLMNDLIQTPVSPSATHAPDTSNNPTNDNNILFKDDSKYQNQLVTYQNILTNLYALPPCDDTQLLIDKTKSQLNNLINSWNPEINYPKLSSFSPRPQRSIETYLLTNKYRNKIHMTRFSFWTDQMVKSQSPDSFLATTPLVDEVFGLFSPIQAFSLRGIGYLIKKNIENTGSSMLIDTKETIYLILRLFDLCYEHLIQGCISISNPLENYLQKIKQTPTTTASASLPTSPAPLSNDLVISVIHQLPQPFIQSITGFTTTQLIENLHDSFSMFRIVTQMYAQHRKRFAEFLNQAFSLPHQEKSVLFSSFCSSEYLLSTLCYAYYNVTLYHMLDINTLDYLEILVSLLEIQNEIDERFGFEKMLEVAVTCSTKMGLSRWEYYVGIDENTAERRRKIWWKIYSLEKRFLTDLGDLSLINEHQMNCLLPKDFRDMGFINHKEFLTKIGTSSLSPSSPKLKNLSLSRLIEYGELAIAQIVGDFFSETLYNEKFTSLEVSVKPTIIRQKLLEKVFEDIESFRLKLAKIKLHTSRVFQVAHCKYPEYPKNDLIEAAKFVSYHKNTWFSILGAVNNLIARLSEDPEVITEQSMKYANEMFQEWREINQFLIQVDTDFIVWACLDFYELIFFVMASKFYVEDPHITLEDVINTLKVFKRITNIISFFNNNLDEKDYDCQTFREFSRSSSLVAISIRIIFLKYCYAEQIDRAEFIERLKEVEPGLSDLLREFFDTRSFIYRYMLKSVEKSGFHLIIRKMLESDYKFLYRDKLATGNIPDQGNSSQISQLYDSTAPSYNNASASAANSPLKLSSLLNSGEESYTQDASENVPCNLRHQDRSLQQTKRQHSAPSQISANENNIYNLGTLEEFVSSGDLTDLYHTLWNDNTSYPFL
How it was run: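 Full-length yeast transcription factors or their DNA-binding domains, GST-tagged and expressed with PURExpress, were applied at about 100-200 nM to universal all-10-mer Agilent arrays. These arrays had been made double-stranded by primer extension on fresh or once-stripped slides. Detection used fluorescent anti-GST, normalisation used masliner, and E-scores for ungapped eight-base words pooled with reverse complements came from the Universal PBM Analysis Suite.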

In order of falling “PBM E-score” value:
1. TCGGAACA  0.483
2. GTCCGGAC  0.481
3. ATTCCGCG  0.479
4. ACGGAACA  0.477
5. CTCCGGAG  0.476
6. GCGGAACA  0.474
7. GTTCCGAA  0.471
8. CCGGAACA  0.471
9. ATCCGGAT  0.465
10. ATCCGGAA  0.464
11. GTTCCGCA  0.462
12. GTCCGGAA  0.457
13. ATTCCGAG  0.449
14. CTCCGGAA  0.441
15. TCCGGAGA  0.44
16. CTTCGGAA  0.438
17. ATTCCGAA  0.436
18. ATCCGGAG  0.433
19. GTTCGGAA  0.431
20. CGCTTCCG  0.419
21. ATTCCGCC  0.417
22. AGCTTCCG  0.416
23. ATTCGGAA  0.415
24. ATTCCGAC  0.413
25. TTCCGAAA  0.41
26. TTCCGCAA  0.404
27. ATCCGGCC  0.403
28. CCCGGAGA  0.387
29. CTTCCGAA  0.385
30. ACTTCCGC  0.385
31. CTCCGGAC  0.382
32. CCTTCCGC  0.38
33. ATTCCGCA  0.379
34. ATCCGAAT  0.365
35. CCGGGAAC  0.362
36. CCGGGAAG  0.359
37. ATCCGGAC  0.355
38. ACCGGAGA  0.353
39. ATCCGGTG  0.35
40. ATGCCGCG  0.346
41. CCGGGAAA  0.344
42. CTCCGGCA  0.34
43. CTTCCGCC  0.336
44. ACGGGAAC  0.33
45. CTCCGGTC  0.328
46. AGCGCGGG  0.324
47. CCTTCCGA  0.323
48. ATCCGGCG  0.323
49. CTCCGGTA  0.321
50. GGTCCGAA  0.319
51. ACCCGGAC  0.317
52. ATCCGAAC  0.316
53. ATCCGCAG  0.316
54. CTCCGAAG  0.311
55. CTTCCGCA  0.307
56. GTCCGGCA  0.295
57. TCCGATAA  0.289
58. CTTCGGAC  0.283
59. AGTCCGAG  0.281
60. ACTCCGAG  0.28
61. ATTCGGAC  0.275
62. CTTCCGAC  0.267
63. ATCCGCAT  0.267
64. GTCCGAAA  0.264
65. GTCCGCAA  0.259
66. CGGGGAAC  0.258
67. ACTCCGAC  0.255
68. ATCCGGCA  0.255
69. CACCGGAG  0.253
70. ATCCGAAA  0.248
71. GCCGGAGA  0.244
72. ACTCCGAA  0.238
73. ACTTACCG  0.233
74. GTTCGGGA  0.233
75. ATCCGCAA  0.222
76. ATCCGAAG  0.22
77. GTCCGCAC  0.215
78. ATCCGGTC  0.215
79. ATGCGGTC  0.21
80. ATTCCACA  0.204
81. ATTCGGAG  0.2
82. AGTTGCCG  0.196
83. GTCCGGTA  0.181
84. CTGAGTGA  0.179
85. AATCCGCC  0.17
86. ATCCGGTA  0.168
87. CCCGGAGG  0.165
88. CTCCGTAC  0.162
89. ATAGACCC  0.154
90. ACTCCGCA  0.154
91. CGCCTCAC  0.152
92. GAGGAACA  0.147
93. ACACGGCC  0.14
94. ACGGGAAG  0.133
95. CCCGCTCG  0.133
96. CTGGAACA  0.117
97. AACGCAAT  0.115
98. ATCAGGAT  0.113
99. CGCTTCCC  0.0936
100. AATCCGAA  0.0894
101. GGAGTAAC  0.0889
102. TGGGAACA  0.0839
103. GTGGAACA  0.0611
104. GTTCGGCA  0.054
105. CTCCGGCC  0.0522
106. GGGTTGAC  0.0502
107. ACGGTAAA  0.0442
108. ATCAGTCA  0.0413
109. ACTTCCAC  0.0382
110. AGCTTCCA  0.0336
111. GTTCCTCA  0.0277
112. ACATCGCG  0.0219
113. AGAAAATA  0.0181
114. CAGGTGCA  0.0121
115. CGCCAGTA  0.00965
116. AAACATGT  0.00604
117. ACTTTGCA  0.00219
118. CGCTTCCA  -0.00125
119. GTTCCAAA  -0.00321
120. CAGGAACA  -0.0115
121. CGTGCCTC  -0.0179
122. AAATTCAT  -0.0189
123. AGTATGCC  -0.0201
124. ACGGCACA  -0.0224
125. TCTCGTCA  -0.0279
126. CTCGCGCA  -0.029
127. ACGAGGCC  -0.0311
128. CGCTTCGC  -0.0359
129. AGCATACC  -0.0406
130. TAGGAACA  -0.0452
131. CACCCAGC  -0.0529
132. CTATCCTA  -0.0548
133. CCTAGTGC  -0.0662
134. AGCTTCCC  -0.0703
135. ACGGTTAT  -0.0715
136. GTCAAGGA  -0.0724
137. AGAAGGTA  -0.0743
138. CTACCGAA  -0.0817
139. AGATTCAT  -0.0927
140. CTTCGGTA  -0.0957
141. ATGGAACA  -0.0996
142. CTAGGTGC  -0.121
143. AAGAGCAA  -0.123
144. GCTCTGAA  -0.126
145. AAGGAACA  -0.129
146. ACTTCCCC  -0.132
147. CGTTAAGA  -0.136
148. AGAGATCG  -0.137
149. AACGCATC  -0.139
150. CTCCACGA  -0.144
151. AACTGCGC  -0.146
152. AGCAAGTA  -0.149
153. CTTCCAAA  -0.155
154. GTGCAAAA  -0.168
155. GTTCCCCA  -0.173
156. GGCCAAGA  -0.176
157. ACTTGCAG  -0.177
158. ACGTCTTG  -0.178
159. ACTATGTA  -0.181
160. CTAGCAAA  -0.187
161. AATTTTAG  -0.194
162. AGGGCCTG  -0.195
163. ACTGTAGC  -0.197
164. CCTTCCTC  -0.201
165. CCTAGATC  -0.201
166. AAGAGATA  -0.206
167. AGCCTAAT  -0.208
168. GACGCTAA  -0.213
169. CAGTGCTC  -0.213
170. ACTAGAAA  -0.213
171. CCCAGAGA  -0.223
172. TAGCATGA  -0.224
173. ACTACGCA  -0.236
174. GTCTAGGA  -0.256
175. AGGGGCAC  -0.293
